# According to the supplement of paper PMC8975748:
# Where a name gives a salt, the structure may show the parent alone.
# System: Saccharomyces cerevisiae BY4741 SeMeCo community
# Test: z-score of subpopulation abundance vs DMSO median, subpopulation auxotrophic for M; higher = larger share of this subpopulation than in DMSO controls
# Settings: 10 µM; 24 h; SM minimal medium; subpopulation (auxotrophy): M
# Description: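 Fluorescent four-plasmid SeMeCo (self-establishing metabolically cooperating S. cerevisiae BY4741 community; plasmids pH-mRuby2, pL-mWasabi, pU-eCFP, pM-TagRFP657) was grown 24 h in minimal SM medium with each Selleck FDA-approved drug at 10 µM in 384-well plates. Cells were fixed and imaged by high-content confocal microscopy. For each auxotrophic subpopulation (and the prototroph), a z-score gives the deviation from the DMSO vehicle-control population median.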
row,SMILES,z-score of subpopulation abundance
1,"NCC(O)c1ccc(O)cc1 (racemic) [(+,-)-Octopamine HCl]",0.19
2,CN1C(=O)COc2c(C(=O)NC3CN4CCC3CC4)cc(Cl)cc21 (centres undefined) [Azasetron HCl],1.59
3,COc1ccc(C(CN(C)C)C2(O)CCCCC2)cc1 (centres undefined) [Venlafaxine],-0.73
4,CC[C@H]1CN2CC[C@]3(C(=O)Nc4ccccc43)[C@@H]2C[C@@H]1/C(=C\OC)C(=O)OC [Rhynchophylline],-0.68
5,CN1[C@@H]2C[C@@H](OC(=O)[C@H](CO)c3ccccc3)C[C@H]1[C@@H]1O[C@@H]12 [Scopolamine HBr trihydrate],-0.97
6,Nc1nc(N)nc(NC2CC2)n1 [Cyromazine],0.95
7,CN1[C@@H]2CC[C@H]1C[C@@H](OC(=O)[C@H](CO)c1ccccc1)C2 [Hyoscyamine],-0.65
8,CN1[C@@H]2C[C@@H](OC(=O)[C@H](CO)c3ccccc3)C[C@H]1[C@@H]1O[C@@H]12 [Scopolamine HBr],-0.04
9,COc1cc2c(cc1OC)C1CC(=O)C(CC(C)C)CN1CC2 (centres undefined) [Tetrabenazine (Xenazine)],0.98
10,C[CH2][Hg][S]c1ccccc1C(=O)[O-].[Na+] [Thimerosal],-0.95
11,CC[C@@H](C(N)=O)N1CCCC1=O [Levetiracetam],0.08
12,CCOC(=O)Nc1ccc(NCc2ccc(F)cc2)cc1N [Retigabine 2HCl],0.27
13,C#C[C@]1(O)C=C[C@H]2[C@@H]3CCC4=CC(=O)CC[C@@H]4[C@H]3CC[C@@]21CC [Gestodene],0.43
14,C=CCN1C[C@H](C(=O)N(CCCN(C)C)C(=O)NCC)C[C@@H]2c3cccc4[nH]cc(c34)C[C@H]21 [Cabergoline],-0.27
15,CCOC(=O)Nc1ccc(NCc2ccc(F)cc2)cc1N [Retigabine],0.51
16,C[N+]12CCC(CC1)C(OC(=O)C(O)(c1ccccc1)c1ccccc1)C2 (centres undefined) [Clidinium Bromide],-0.85
17,N#Cc1nn(-c2c(Cl)cc(C(F)(F)F)cc2Cl)c(N)c1[S+]([O-])C(F)(F)F (centres undefined) [Fipronil],-1.13

row,SMILES,z-score of subpopulation abundance
1,CCCCCCCCCCCCCCCC[n+]1ccccc1 [Cetylpyridinium Chloride],-6.34
2,C=CC[C@]1(O)CC[C@H]2[C@@H]3CCC4=CC(=O)CCC4=C3C=C[C@@]21C [Altrenogest],0.62
3,CN(C)[C@@H]1C(=O)C(C(N)=O)=C(O)[C@@]2(O)C(=O)C3=C(O)c4c(O)cccc4[C@@](C)(O)[C@H]3[C@H](O)[C@@H]12 [Oxytetracycline Dihydrate],-1.02
4,Nc1ccncc1 [4-Aminopyridine],0.04
5,CCN1CC2(OC(=O)c3ccccc3NC(C)=O)CCC(OC)C34C1C(CC23)C1(O)CC(OC)C2CC4C1(O)C2OC (centres undefined) [Lappaconitine],0.06
6,O=[N+]([O-])C(Br)(CO)CO [Bronopol],0.51
7,O=C(O[C@H]1C[N+]2(CCCOc3ccccc3)CCC1CC2)C(O)(c1cccs1)c1cccs1 [Aclidinium Bromide],0.23
8,COc1ccc(C=O)cc1 [p-Anisaldehyde],-1.36
9,CN(C)C(=O)Oc1ccc[n+](C)c1 [Pyridostigmine Bromide],0.47
10,Oc1cccc2cccnc12 [8-Hydroxyquinoline],1.04
11,CN(C)C(=O)Oc1cccc([N+](C)(C)C)c1 [Neostigmine Bromide],0.29
12,CN(C)[C@@H]1C(=O)C(C(N)=O)=C(O)[C@@]2(O)C(=O)C3=C(O)c4c(O)cccc4[C@@](C)(O)[C@H]3[C@H](O)[C@@H]12 [Oxytetracycline (Terramycin)],-0.79
13,CC[N+](C)(CC)CCOC(=O)C(O)(c1ccccc1)c1ccccc1 [Methylbenactyzine Bromide],0.22
14,Cn1cc(C2=C(c3cn(C4CCN(Cc5ccccn5)CC4)c4ccccc34)C(=O)NC2=O)c2ccccc21,-1.26
15,CC(=O)O[C@H]1C[C@@H]2CC[C@@H]3[C@H](CC[C@@]4(C)[C@H]3C[C@H]([N+]3(C)CCCCC3)[C@@H]4OC(C)=O)[C@@]2(C)C[C@@H]1[N+]1(C)CCCCC1 [Pancuronium dibromide],-1.46
16,COC(=O)C1=CCCN(C)C1 [Arecoline HBr],0.3
17,Oc1cc(Cl)ccc1Oc1ccc(Cl)cc1Cl [Triclosan],-4.35
